{"source": "PubChem BioAssay (Tox21)", "note": "Results filed as inconclusive are left out. Where a call stands in place of a potency, no number is given. Calls of active or inactive are those of the source. Calls come from the whole dose curve; as a rule, active = well fitted cell-killing curve with a large enough effect in the repeat runs; inconclusive = weak or mixed curves, or effect the other way; inactive = flat fitted curve, though single readings scatter. Potency is the fitted concentration of half-maximal effect.", "data": [{"test": "cAMP Responsive Elements (CRE) small molecule antagonists, cell-based qHTS assay: qHTS cell viability counter screen (AID 2060913); note: nearly all actives have a fitted effect of over 40% in size", "conditions": "CRE-bla HEK293T viability, CellTiter-Glo luminescence, 5 h; series mostly up to 92.4 µM", "how_it_was_run": "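Viability of NKH477-stimulated (0.25 uM final) CRE-bla HEK293T cells is measured by CellTiter-Glo luminescence following 3 hrs compound exposure at 37 C.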", "values": [{"compound": "O=C(CCCCC(=O)Nc1c(I)cc(I)c(C(=O)O)c1I)Nc1c(I)cc(I)c(C(=O)O)c1I", "Potency": "inactive"}, {"compound": "NC(N)=S", "Potency": "inactive"}, {"compound": "Nc1ccc(-c2ccc(F)cc2)cc1", "Potency": "inactive"}, {"compound": "C=CCc1cc(S(=O)(=O)c2ccc(O)c(CC=C)c2)ccc1O", "Potency": "inactive"}, {"compound": "CC(CO)CO", "Potency": "inactive"}, {"compound": "CCO[C@@H]1O[C@H](C(COCc2ccccc2)OCc2ccccc2)[C@H](OCc2ccccc2)[C@H]1O", "note": "(some centres not stated)", "Potency": "inactive"}, {"compound": "CC/C=C\\CCCCCO", "Potency": "inactive"}, {"compound": "Cc1cc(C)c(C)c(O)c1", "Potency": "inactive"}, {"compound": "C=COCCOCCOC=C", "Potency": "inactive"}, {"compound": "CC1=C(C/C=C(\\C)CCC[C@H](C)CCC[C@H](C)CCCC(C)C)C(=O)c2ccccc2C1=O", "Potency": "inactive"}, {"compound": "CC(=O)N1CCN(c2ccc(OC[C@H]3CO[C@](Cn4ccnc4)(c4ccc(Cl)cc4Cl)O3)cc2)CC1", "Potency": "54.5 µM (active)"}, {"compound": "S=C(NC1CCCCC1)NC1CCCCC1", "Potency": "inactive"}, {"compound": "CC1CCCNC1", "note": "(configuration not stated)", "Potency": "inactive"}, {"compound": "NC(CCC(=O)O)C(=O)O", "note": "(configuration not stated)", "Potency": "inactive"}, {"compound": "O=C(O)c1cccc(Cl)c1Cl", "Potency": "inactive"}, {"compound": "CCOc1ccc2nc3cc(N)ccc3c(N)c2c1", "Potency": "inactive"}, {"compound": "OCCC1CCCCN1", "note": "(configuration not stated)", "Potency": "inactive"}, {"compound": "CCC(C)N(C)C(=O)c1cc2ccccc2c(-c2ccccc2Cl)n1", "note": "(configuration not stated)", "Potency": "inactive"}, {"compound": "C/C=C1/C(=O)C[C@H]2[C@@H]3CCC4=CC(=O)CC[C@]4(C)[C@H]3CC[C@]12C", "Potency": "inactive"}, {"compound": "OC[C@H]1O[C@H](O[C@]2(CCl)O[C@H](CCl)[C@@H](O)[C@@H]2O)[C@H](O)[C@@H](O)[C@H]1Cl", "Potency": "inactive"}, {"compound": "CC1CC(OC(=O)C(O)c2ccccc2)CC(C)(C)N1C", "note": "(configuration not stated)", "Potency": "inactive"}, {"compound": "CC(C)=CCC1C(=O)N(c2ccccc2)N(c2ccccc2)C1=O", "Potency": "inactive"}]}]}
